According to PubChem BioAssay:
For some of these results: Results with a measured potency or affinity are listed apart. Activity calls are given as the source filed them. Unless noted, how the calls were made is not given here.

Tests used:
[1] = antimalarial activity against Dd2 strain (AID 2302;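 active means growth inhibition above 50% at the single 2 µM test dose, taken to imply half-maximal potency below 2 µM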;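 further: 0% = DMSO untreated growth and 100% = chloroquine plus artemisinin killed control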); conditions: P. falciparum Dd2 in RBCs, LDH growth readout, 72 h; at 2 µM; active compounds read high
[2] = HepG2 cytotoxicity, primary screen, cytotoxicity control for P. falciparum antimalarial project, cell-based, ATP luminescence (AID 2303;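 active means inhibition above 50%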;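 further: 0% = DMSO wells and 100% = digitonin-killed cells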); conditions: HepG2 viability, 24-48 h, at 10 µM, active compounds read high
[3] = target: L-lactate dehydrogenase (Plasmodium falciparum (isolate CDC / Honduras)) (UniProt Q27743); experiment: PfLDH activity inhibition – cell lysate, 3D7 strain, counter-screen for P. falciparum growth inhibition project (AID 2304);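 further: 0% = vehicle and 100% = reference inhibitor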; conditions: P. falciparum 3D7 crude extract, LDH APAD/NBT absorbance; at 2 µM; active compounds read high
Sequence of L-lactate dehydrogenase (Plasmodium falciparum (isolate CDC / Honduras)) (Q27743 whole entry, looked up): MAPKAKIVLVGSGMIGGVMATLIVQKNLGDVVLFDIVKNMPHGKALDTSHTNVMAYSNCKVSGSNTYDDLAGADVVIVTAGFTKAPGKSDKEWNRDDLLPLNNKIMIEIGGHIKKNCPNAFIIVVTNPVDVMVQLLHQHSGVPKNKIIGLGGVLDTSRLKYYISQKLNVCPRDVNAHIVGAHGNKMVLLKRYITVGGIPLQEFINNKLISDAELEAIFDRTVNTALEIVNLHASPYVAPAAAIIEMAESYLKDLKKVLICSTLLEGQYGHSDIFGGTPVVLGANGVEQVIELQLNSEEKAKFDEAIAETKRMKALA

[4] = inhibition of 3D7 malaria parasite growth – strain 3D7 (AID 2306);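 further: 0% = DMSO wells and 100% = chloroquine plus artemisinin control wells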; conditions: P. falciparum 3D7 erythrocytic growth, LDH absorbance, 72 h; at 2 µM; active compounds read high
[5] = target: Calcium-dependent protein kinase 1 (Plasmodium falciparum (isolate 3D7)) (UniProt P62344); experiment: PfCDPK1 kinase inhibitors, biochemical, TCAMS library (AID 1159585; cut-off not given, nearly all actives have IC50 up to about 0.98 µM;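 further: inhibitors leave more ATP so luminescence rises with inhibition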); conditions: recombinant PfCDPK1, Kinase-Glo ATP depletion luminescence
Sequence of Calcium-dependent protein kinase 1 (Plasmodium falciparum (isolate 3D7)) (P62344 whole entry, looked up): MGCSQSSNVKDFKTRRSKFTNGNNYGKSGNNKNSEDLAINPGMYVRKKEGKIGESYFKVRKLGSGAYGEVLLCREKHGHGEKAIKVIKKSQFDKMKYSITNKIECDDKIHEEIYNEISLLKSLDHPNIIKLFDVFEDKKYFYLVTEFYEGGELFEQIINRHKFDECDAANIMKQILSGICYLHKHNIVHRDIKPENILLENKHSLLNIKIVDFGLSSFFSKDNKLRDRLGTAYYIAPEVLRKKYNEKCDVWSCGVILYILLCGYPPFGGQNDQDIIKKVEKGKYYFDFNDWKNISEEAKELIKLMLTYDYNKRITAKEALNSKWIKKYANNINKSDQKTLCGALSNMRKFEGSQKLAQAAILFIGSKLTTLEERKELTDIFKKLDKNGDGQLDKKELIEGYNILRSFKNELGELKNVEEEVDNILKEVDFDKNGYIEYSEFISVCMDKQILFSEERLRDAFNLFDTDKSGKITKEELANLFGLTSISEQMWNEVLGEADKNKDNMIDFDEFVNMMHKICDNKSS

[6] = target: Plasmodium falciparum protein kinase 6 (PK6, PF3D7_1337100) (UniProt Q8IDW1); experiment: PfPK6 kinase inhibitors, biochemical, TCAMS library (AID 1159586); conditions: recombinant PfPK6, Kinase-Glo ATP depletion luminescence
Sequence of Plasmodium falciparum protein kinase 6 (PK6, PF3D7_1337100) (Q8IDW1 1-305): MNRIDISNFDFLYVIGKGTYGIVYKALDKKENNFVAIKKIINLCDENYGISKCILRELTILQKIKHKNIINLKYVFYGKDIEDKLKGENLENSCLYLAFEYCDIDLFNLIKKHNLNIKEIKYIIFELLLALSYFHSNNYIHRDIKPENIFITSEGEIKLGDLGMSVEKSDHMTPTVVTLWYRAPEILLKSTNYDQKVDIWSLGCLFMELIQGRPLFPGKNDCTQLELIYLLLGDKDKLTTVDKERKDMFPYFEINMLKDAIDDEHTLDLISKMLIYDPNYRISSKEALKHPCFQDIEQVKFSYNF

[7] = target: Protein kinase 7 (PK7), Plasmodium falciparum 3D7 (PF3D7_0213400) (UniProt Q7YTF7); experiment: inhibition of Plasmodium PK7 catalytic activity – biochemical, TCAMS antimalarial set, Kinase-Glo luminescence (AID 1159587); conditions: recombinant PfPK7, Kinase-Glo ATP depletion luminescence
Sequence of Protein kinase 7 (PK7), Plasmodium falciparum 3D7 (PF3D7_0213400) (Q7YTF7 1-343): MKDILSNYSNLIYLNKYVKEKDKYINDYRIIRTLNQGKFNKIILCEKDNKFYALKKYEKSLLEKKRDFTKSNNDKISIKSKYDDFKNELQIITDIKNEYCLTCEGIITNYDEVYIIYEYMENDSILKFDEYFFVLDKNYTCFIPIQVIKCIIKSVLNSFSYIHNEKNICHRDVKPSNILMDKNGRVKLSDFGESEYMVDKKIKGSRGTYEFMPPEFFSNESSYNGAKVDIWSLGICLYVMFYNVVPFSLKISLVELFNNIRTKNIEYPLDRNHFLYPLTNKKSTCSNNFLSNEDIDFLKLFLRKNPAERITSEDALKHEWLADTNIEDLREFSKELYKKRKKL

[8] = target: Calcium-dependent protein kinase 4 (Plasmodium falciparum (isolate 3D7)) (UniProt Q8IBS5); experiment: PfCDPK4 kinase inhibitors, biochemical, TCAMS library (AID 1159588; cut-off not given, nearly all actives have IC50 up to about 0.91 µM); conditions: recombinant PfCDPK4, Kinase-Glo ATP depletion luminescence
Sequence of Calcium-dependent protein kinase 4 (Plasmodium falciparum (isolate 3D7)) (Q8IBS5 whole entry, looked up): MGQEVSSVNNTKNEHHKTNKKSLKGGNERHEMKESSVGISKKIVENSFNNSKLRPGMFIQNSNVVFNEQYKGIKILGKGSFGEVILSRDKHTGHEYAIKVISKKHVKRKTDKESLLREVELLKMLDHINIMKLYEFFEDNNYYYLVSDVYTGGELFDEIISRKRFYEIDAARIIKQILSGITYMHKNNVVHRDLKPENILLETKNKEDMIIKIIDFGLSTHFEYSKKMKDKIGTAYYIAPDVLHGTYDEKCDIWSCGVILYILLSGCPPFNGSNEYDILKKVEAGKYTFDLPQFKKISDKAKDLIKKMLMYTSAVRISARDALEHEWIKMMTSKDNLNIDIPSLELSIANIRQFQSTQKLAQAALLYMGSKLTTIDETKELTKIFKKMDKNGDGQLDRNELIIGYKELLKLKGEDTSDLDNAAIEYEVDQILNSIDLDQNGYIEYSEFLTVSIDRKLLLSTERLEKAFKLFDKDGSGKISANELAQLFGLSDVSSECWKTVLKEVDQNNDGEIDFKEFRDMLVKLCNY

O=C(Nc1ccc(Cl)cc1)Nc1cccc(CCNCc2ccccc2)c1
active: growth inhibition [4] 101%
inactive: growth inhibition [1] 12% | inhibition [2] 16% | inhibition [3] 6% | outcome [5] | outcome [6] | outcome [7] | outcome [8]

Cc1cc(NC(=O)c2cc(Br)ccc2Cl)n(-c2nc(C)c(C)c(=O)[nH]2)n1
active: growth inhibition [1] 83% | inhibition [2] 54% | growth inhibition [4] 91%
inactive: inhibition [3] -2% | outcome [5] | outcome [6] | outcome [7] | outcome [8]

COc1ccc2ccccc2c1CCCCN1CCN(CC(c2ccc(F)cc2)N2CCC(N3CCCC3)CC2)CC1 (stereo not drawn)
inactive: inhibition [3] 7% | outcome [5] | outcome [6] | outcome [7] | outcome [8]
active: growth inhibition [1] 73% | inhibition [2] 74% | growth inhibition [4] 99%

CCOc1ccc(C(=O)Nc2cc(Cl)ccc2O)cc1Cl
inactive: inhibition [2] 11% | inhibition [3] 0% | outcome [5] | outcome [6] | outcome [7] | outcome [8]
active: growth inhibition [1] 84% | growth inhibition [4] 83%

Cc1cccc(Oc2cccc3[nH]nc(N)c23)c1
inactive: growth inhibition [1] -3% | inhibition [2] 6% | inhibition [3] -2% | outcome [5] | outcome [6] | outcome [7] | outcome [8]
active: growth inhibition [4] 85%

COC(=O)c1cccc(CNCc2cccc(-c3cccc(-c4nc5ccccc5[nH]4)c3)c2)c1
active: growth inhibition [1] 58% | growth inhibition [4] 95%
inactive: inhibition [2] 3% | inhibition [3] -3% | outcome [5] | outcome [6] | outcome [7] | outcome [8]

COc1ccc(OC)c(-c2ccc(=O)n(CC(=O)Nc3cccc4ccccc34)n2)c1
active: growth inhibition [1] 95% | growth inhibition [4] 101%
inactive: inhibition [2] -9% | inhibition [3] 3% | outcome [5] | outcome [6] | outcome [7] | outcome [8]

O=C(Nc1cccc(F)c1)c1ccc(C(=O)NC2CCN(CC3CCCCC3)C2)cc1 (stereo not drawn)
inactive: growth inhibition [1] 15% | inhibition [2] 16% | inhibition [3] -3% | outcome [5] | outcome [6] | outcome [7] | outcome [8]
active: growth inhibition [4] 96%

CSCCCN1CCC(O)(c2ccc3oc(C(=O)Nc4ccc5sc(C)nc5c4)cc3c2)CC1
active: growth inhibition [1] 69% | growth inhibition [4] 101%
inactive: inhibition [2] 10% | inhibition [3] 4% | outcome [5] | outcome [6] | outcome [7] | outcome [8]

OCCN1CCN(Cc2ccc(-c3cccc(-c4nc5ccc(F)cc5[nH]4)c3)cc2)CC1
active: growth inhibition [1] 61% | growth inhibition [4] 100%
inactive: inhibition [2] 21% | inhibition [3] -2% | outcome [5] | outcome [6] | outcome [7] | outcome [8]

O=C(/C=C/c1ccc(Cl)c(Cl)c1)NCCCCCN1CCC(c2cn[nH]c2-c2ccccc2)CC1
active: growth inhibition [4] 85%
inactive: growth inhibition [1] -2% | inhibition [2] 28% | inhibition [3] -2% | outcome [5] | outcome [6] | outcome [7] | outcome [8]

CN1CCN(c2ccnc3ccc(NC(=O)Cc4ccc(OCc5ccccc5)cc4)cc23)CC1
active: growth inhibition [1] 89% | growth inhibition [4] 100%
inactive: inhibition [2] 6% | inhibition [3] -1% | outcome [5] | outcome [6] | outcome [7] | outcome [8]

Cc1cccc2[nH]c(-c3cccc(-c4ccc(CNCc5ccc(S(C)(=O)=O)cc5)cc4)c3)nc12
inactive: inhibition [2] 8% | inhibition [3] 6% | outcome [5] | outcome [6] | outcome [7] | outcome [8]
active: growth inhibition [1] 98% | growth inhibition [4] 101%

CC12CCC(=O)N1C(C(=O)Nc1cccc(C(=O)Nc3cccc(C(F)(F)F)c3)c1)CS2 (stereo not drawn)
inactive: inhibition [2] 6% | inhibition [3] -3% | outcome [5] | outcome [6] | outcome [7] | outcome [8]
active: growth inhibition [1] 89% | growth inhibition [4] 92%

c1ccc2c(Nc3ccc(OCCOCCOc4ccc(Nc5c6ccccc6nc6ccccc56)cc4)cc3)c3ccccc3nc2c1
active: growth inhibition [1] 97% | growth inhibition [4] 101%
inactive: inhibition [2] 38% | inhibition [3] 7% | outcome [5] | outcome [6] | outcome [7] | outcome [8]

COc1ccc(NC(=O)c2ccc(Br)c(C)c2)cc1N1CCN(CCCCc2ccccc2)CC1
inactive: growth inhibition [1] 17% | inhibition [2] 29% | inhibition [3] -1% | outcome [5] | outcome [6] | outcome [7] | outcome [8]
active: growth inhibition [4] 88%

COc1ccc(OC)c(Cc2cnc3nc(N)nc(N)c3c2C)c1
inactive: inhibition [3] 5% | outcome [5] | outcome [6] | outcome [7] | outcome [8]
active: growth inhibition [1] 97% | inhibition [2] 68% | growth inhibition [4] 92%

CC1(C)N=C(N)N=C(N)N1OCCCc1ccc(Cl)cc1Cl
inactive: inhibition [3] 0% | outcome [5] | outcome [6] | outcome [7] | outcome [8]
active: growth inhibition [1] 95% | inhibition [2] 54% | growth inhibition [4] 95%

CCOC(=O)c1[nH]c(-c2ccccc2)nc1-n1nc(C)cc1C
inactive: growth inhibition [1] 9% | inhibition [2] 7% | inhibition [3] 2% | outcome [5] | outcome [6] | outcome [7] | outcome [8]
active: growth inhibition [4] 92%

COc1cc(Cl)c(C)cc1-n1cc(C(=O)c2cc(Br)ccc2O)cc(C#N)c1=O
active: growth inhibition [4] 95%
inactive: growth inhibition [1] 35% | inhibition [2] 3% | inhibition [3] -3% | outcome [5] | outcome [6] | outcome [7] | outcome [8]

NC(=O)c1ccc(NCC(=O)Nc2cccc(-c3cccc(-c4nc5ccc(C(F)(F)F)cc5[nH]4)c3)c2)cc1
inactive: growth inhibition [1] 41% | inhibition [2] 32% | inhibition [3] 1% | outcome [5] | outcome [6] | outcome [7] | outcome [8]
active: growth inhibition [4] 99%

CCN(CC)S(=O)(=O)c1ccc(C=CC(=O)Nc2cc(Cl)ccc2N2CCOCC2)cc1
inactive: inhibition [2] 3% | inhibition [3] 4% | outcome [5] | outcome [6] | outcome [7] | outcome [8]
active: growth inhibition [1] 65% | growth inhibition [4] 90%

FC(F)(F)c1ccc2nc(-c3ccc(-c4cccc(CNCc5ccccc5)c4)cc3)[nH]c2c1
inactive: growth inhibition [1] 43% | inhibition [2] -2% | inhibition [3] -5% | outcome [5] | outcome [6] | outcome [7] | outcome [8]
active: growth inhibition [4] 100%

COc1cc(NC(=O)c2ccc3c(=O)n(Cc4ccccc4)c(=S)[nH]c3c2)cc(OC)c1OC
active: growth inhibition [4] 94%
inactive: growth inhibition [1] 47% | inhibition [2] 6% | inhibition [3] -3% | outcome [5] | outcome [6] | outcome [7] | outcome [8]

CCN(CC)CCN(Cc1ccc(-c2ccc(C(F)(F)F)cc2)cc1)C(=O)Cn1c(CCc2cccc(F)c2F)nc(=O)c2cccnc21
active: growth inhibition [1] 89% | inhibition [2] 75% | growth inhibition [4] 101%
inactive: inhibition [3] 2% | outcome [5] | outcome [6] | outcome [7] | outcome [8]

O=C(Nc1cccc(Cl)c1N1CCOCC1)C(Cl)(Cl)Cl
inactive: inhibition [2] 3% | inhibition [3] -3% | outcome [5] | outcome [6] | outcome [7] | outcome [8]
active: growth inhibition [1] 95% | growth inhibition [4] 96%

Cc1c(F)cc(C(=O)NC2CC2)cc1-c1ccc2c(cnn2S(=O)(=O)c2ccc(Cl)s2)c1
active: growth inhibition [1] 50% | growth inhibition [4] 81%
inactive: inhibition [2] 24% | inhibition [3] -4% | outcome [5] | outcome [6] | outcome [7] | outcome [8]

Cc1nn(C2CCS(=O)(=O)C2)c(C)c1C1Nc2ccccc2C(=O)N1Cc1ccc2c(c1)OCO2 (stereo not drawn)
inactive: inhibition [2] 7% | inhibition [3] 2% | outcome [5] | outcome [6] | outcome [7] | outcome [8]
active: growth inhibition [1] 93% | growth inhibition [4] 98%

Cc1cccc(C(=O)Nc2ccnc(N3CCC(N(C)Cc4ccc(C#N)cc4)CC3)c2)c1
active: growth inhibition [4] 94%
inactive: growth inhibition [1] 6% | inhibition [2] 12% | inhibition [3] -4% | outcome [5] | outcome [6] | outcome [7] | outcome [8]

O=C(NCc1cccc(F)c1)Nc1cccc(-c2cccc(-c3nc4ccccc4[nH]3)c2)c1
inactive: growth inhibition [1] 27% | inhibition [2] 28% | inhibition [3] -1% | outcome [5] | outcome [6] | outcome [7] | outcome [8]
active: growth inhibition [4] 96%

CCOc1cc(C(=O)Nc2ccccc2N2CCN(S(C)(=O)=O)CC2)cc(OCC)c1OCC
active: growth inhibition [1] 80% | growth inhibition [4] 91%
inactive: inhibition [2] -1% | inhibition [3] -2% | outcome [5] | outcome [6] | outcome [7] | outcome [8]

CN(CCCCNC(=O)c1ccc(-c2ccccc2)cc1)C1CCc2c(O)cccc2C1 (stereo not drawn)
active: growth inhibition [4] 102%
inactive: growth inhibition [1] 21% | inhibition [2] 24% | inhibition [3] 0% | outcome [5] | outcome [6] | outcome [7] | outcome [8]

Cc1cc(NN=Cc2ccc(F)cc2)c2ccc(F)cc2n1
active: growth inhibition [4] 99%
inactive: growth inhibition [1] 30% | inhibition [2] -7% | inhibition [3] 0% | outcome [5] | outcome [6] | outcome [7] | outcome [8]

N#Cc1cc([N+](=O)[O-])ccc1-n1nc(-c2cccc(Cl)c2)n(CC2CCCO2)c1=S (stereo not drawn)
inactive: inhibition [2] 0% | inhibition [3] -2% | outcome [5] | outcome [6] | outcome [7] | outcome [8]
active: growth inhibition [1] 89% | growth inhibition [4] 91%

CC1CCN(C(=O)CSc2nc(-c3ccc(C(C)C)cc3)no2)CC1
active: growth inhibition [1] 84% | growth inhibition [4] 98%
inactive: inhibition [2] -1% | inhibition [3] 2% | outcome [5] | outcome [6] | outcome [7] | outcome [8]

C(=C(c1cccs1)c1cccs1)c1ccc(CNC2CCN(Cc3ccccc3)CC2)cc1
inactive: growth inhibition [1] 21% | inhibition [2] 40% | inhibition [3] 4% | outcome [5] | outcome [6] | outcome [7] | outcome [8]
active: growth inhibition [4] 98%

O=C(Cn1c(CCc2cccc(F)c2F)nc(=O)c2ccccc21)N(CCN1CCCCC1)Cc1ccc(-c2ccc(C(F)(F)F)cc2)cc1
active: growth inhibition [1] 89% | growth inhibition [4] 101%
inactive: inhibition [2] 32% | inhibition [3] 4% | outcome [5] | outcome [6] | outcome [7] | outcome [8]

COc1cc2nc(N3CCN(C(=O)c4cccc(I)c4)CC3)nc(N)c2cc1OC
inactive: growth inhibition [1] 26% | inhibition [2] 11% | inhibition [3] 2% | outcome [5] | outcome [6] | outcome [7] | outcome [8]
active: growth inhibition [4] 88%

Cc1cc(-c2ccc(CNC3CCN(C)CC3)cc2)ccc1S(=O)(=O)NCc1ccccc1
inactive: inhibition [3] 5% | outcome [5] | outcome [6] | outcome [7] | outcome [8]
active: growth inhibition [1] 97% | inhibition [2] 52% | growth inhibition [4] 100%

O=c1cc(NCCCNCc2ccc(Cl)c(Cl)c2)[nH]c2ccc(Oc3ccccc3)cc12
active: growth inhibition [4] 92%
inactive: growth inhibition [1] 29% | inhibition [2] 1% | inhibition [3] 2% | outcome [5] | outcome [6] | outcome [7] | outcome [8]

Cc1c(OC(C)C)nc2ccccc2c1C(=O)N[C@H](c1cccc(F)c1)C1CC1
inactive: growth inhibition [1] 34% | inhibition [2] 6% | inhibition [3] 3% | outcome [5] | outcome [6] | outcome [7] | outcome [8]
active: growth inhibition [4] 83%
